According to PubChem BioAssay (EPA / NIEHS):
Records with an inconclusive call do not appear. Activity calls are given as the source filed them. The calls were made as follows: active = hit-call score of the fitted dose curve at least 0.9, where 1 is the maximum; inconclusive = response in the unintended direction; inactive = score below 0.9.

Read-out: ABC Transporter (ABCB1), ABCB1 (gene 5243)
Experiment: CLD_ABCB1_6hr: CellzDirect (CLD) Gene Expression Assay for ABC Transporter (ABCB1) at 6 hours (AID 2283659);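 also: hits raise ABCB1 transcript above the DMSO vehicle baseline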
Procedure: CLD_6hr is a cell-based, multiplexed-readout assay that uses hepatocyte, a human liver primary cell, with measurements taken at 6 hours after chemical dosing in a 96-well plate.CLD_ABCB1_6hr is one of 16 assay component(s) measured or calculated from the CLD_6hr assay. It is designed to make measurements of mRNA induction, a form of inducible reporter, as detected with chemiluminescence signals by Quantitative Nuclease Protection Assay (qNPA) technology.Data from the assay component CLD_ABCB1_6hr was analyzed at the endpoint, CLD_ABCB1_6hr, in the positive analysis fitting direction relative to DMSO as the negative control and baseline of activity. Using a type of inducible reporter, gain-of-signal activity can be used to understand changes in the reporter gene as they relate to the gene ABCB1. Furthermore, this assay endpoint can be referred to as a primary readout. To generalize the intended target to other relatable targets, this assay endpoint is annotated to the transporter intended target family, where subfamily is ABC transporter.
Human hepatocyte cultures were treated daily for two consecutive days with fresh dosing solutions containing appropriate concentrations of the 320 ToxCast chemicals (chemical identities were blinded to CellzDirect and other ToxCast collaborators), vehicle control (0.2% DMSO), and positive control inducers as summarized in Table 1. Due to the large number of treatment groups and chemicals examined, the ToxCast chemicals were divided into two groups (spanning two independent cultures of hepatocytes from separate donor preparations (Hu778: ToxCast plates 1 and 2; Hu776: ToxCast plates 3 and 4). Each preparation of human hepatocyte cultures was treated with respective vehicle control, medium only control, set of six positive controls/reference chemicals for the five hepatic receptor pathways, and a subset of eight of the ToxCast chemicals (indoxacarb, pyrithiobac-sodium, norflurazon, cyhalofop-butyl, methomyl, thiram, acetochlor, and propiconazole). These replicate data, coupled with internal replicates designed within the blinded ToxCast chemical library, provided additional data to evaluate interindividual differences between hepatocyte preparations and their potential impact on chemical profiles.Cell morphology and integrity were evaluated using phase-contrast microscopy as an indicator of hepatocyte cell health (Tyson & Green, 1987). Cultures for each treatment group (i.e., media, vehicle [0.2% DMSO], positive control inducers [multiple concentrations], and the ToxCast chemicals [multiple concentrations]) were observed and cell morphology was assessed relative to vehicle control cultures at each harvest time point (0, 6, 24, or 48 h). […] Images were evaluated at the conclusion of the study to assess changes in cell integrity and account for the effects of chemical exposure on uncharacteristic changes in concentration-dependent gene expression profiles. The results from these determinations of apparent cytotoxicity were annotated (yes/no) alongside the corresponding qNPA data for reference.At the conclusion of each treatment period, hepatocyte cultures (96-well) were washed with 1 volume of HBSS, lysed by addition of 25 ul ArrayPlate lysis buffer (HTG, Tucson, AZ), and 70 ul/well of Denaturation Oil, denatured by incubation at 95C for 10 min, and frozen at approximately -70C until analysis by nuclease protection assay (qNPA) (Roberts et al., 2007). For qNPA analysis, cell lysates were thawed at 50C for approximately 30 min, qNPA probes were added, and samples were incubated at 95C for 10 min to begin the detection process by denaturing the target RNA, dissociating the duplexes and secondary structure hybridization. At the conclusion of the hybridization period, S1 nuclease reagent was added to each sample to digest all nonprotected nucleotides at 50C for 60-90 min. […]

Row | SMILES | outcome
1 | CCOC(=O)[C@H](C)Oc1ccc(Oc2nc3ccc(Cl)cc3o2)cc1 | inactive
2 | N#CSCSc1nc2ccccc2s1 | inactive
3 | C#CCOC(=O)[C@@H](C)Oc1ccc(Oc2ncc(Cl)cc2F)cc1 | inactive
4 | CCOC(=O)NCCOc1ccc(Oc2ccccc2)cc1 | inactive
5 | CCOC(=O)C(C)Oc1ccc(Oc2nc3ccc(Cl)cc3o2)cc1 (stereo not given) | inactive
6 | COC(=O)c1ccccc1C(=O)O | inactive
7 | CN(C)C(=O)Nc1ccc(Cl)c(Cl)c1 | inactive
8 | Oc1ccc(C(c2ccc(O)cc2)C(Cl)(Cl)Cl)cc1 | inactive
9 | COC(=O)CSc1cc(N=c2sc(=O)n3n2CCCC3)c(F)cc1Cl | inactive
10 | CCCN(CCC)C(=O)SCC | inactive
11 | CCNc1nc(N)nc(Cl)n1 | inactive
12 | COC(=O)c1ccc(CNS(C)(=O)=O)cc1S(=O)(=O)NC(=O)Nc1nc(OC)cc(OC)n1 | inactive
13 | CSC(=O)c1cccc2nnsc12 | inactive
14 | CCOC(=O)COc1cc(-n2ncc(C(F)(F)F)c(C)c2=O)c(F)cc1Cl | inactive
15 | CCCOC(=O)c1ccc(C(=O)OCCC)nc1 | inactive
16 | c1ccc2[nH]c(-c3cscn3)nc2c1 | inactive
17 | O=C(Nc1ccc([N+](=O)[O-])cc1Cl)c1cc(Cl)ccc1O | inactive
18 | S=C(S)NCCNC(=S)S.[Mn+2].[S-]C([S-])=NCCN=C([S-])[S-].[Zn+2] | inactive

Row | SMILES | outcome
19 | CCC(C)OC(=O)N1CCCCC1CCO (stereo not given) | inactive
20 | CC(C)(c1ccc(O)cc1)c1ccc(O)cc1 | inactive
21 | CC(C)(C)[C@@H](O)[C@@H](Cc1ccc(Cl)cc1)n1cncn1 | inactive
22 | CCCCCCC(C)OC(=O)COc1nc(F)c(Cl)c(N)c1Cl (stereo not given) | inactive
23 | CCCCOC(=O)[C@@H](C)Oc1ccc(Oc2ccc(C(F)(F)F)cn2)cc1 | inactive
24 | CCCOC(=O)NCCCN(C)C | inactive
25 | COc1nc(C)nc(NC(=O)NS(=O)(=O)c2ccccc2OCCCl)n1 | inactive
26 | CCCCCOC(=O)COc1cc(N2C(=O)C3=C(CCCC3)C2=O)c(F)cc1Cl | inactive
27 | CCC(O)=C1C(=O)CC(C(=O)O)CC1=O (stereo not given) | inactive
28 | COc1c(Cl)ccc(Cl)c1C(=O)O | inactive
29 | CCCCC(CC)COC(=O)c1ccccc1C(=O)O (stereo not given) | inactive
30 | CCCN(CCC)c1c([N+](=O)[O-])cc(C(F)(F)F)c(N)c1[N+](=O)[O-] | inactive
31 | CCN(CC)C(=O)c1cccc(C)c1 | inactive
32 | CCCCC(CC)CN1C(=O)C2C3C=CC(C3)C2C1=O (stereo not given) | inactive
33 | COCCO | inactive
34 | C=CCOC(Cn1ccnc1)c1ccc(Cl)cc1Cl (stereo not given) | inactive
35 | COC(=O)c1ccc(I)cc1S(=O)(=O)NC(=O)Nc1nc(C)nc(OC)n1 | inactive
